In PubChem BioAssay (EPA / NIEHS):
Calls of active or inactive are those of the source. How the source made its calls: active means hit-call score of the fitted dose curve at least 0.9, where 1 is the maximum; inactive means score below 0.9.

Columns and labels:
[1] = tested on: Brachyury (BRA) Protein Expression, Deisenroth Lab, TBXT (gene 6862); experiment: CCTE_Deisenroth_DEVTOX-GLR_legacy_Bra: (Legacy) CCTE's DevTox GLR-Endo Assay Evaluation of Brachyury (BRA) Protein Expression, Deisenroth Lab (AID 2284329)
In short: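 Readout: percent Bra+ cells by high-content fluorescence imaging, Bra+ meaning mean intensity 5x BMAD over pluripotent control median. RUES2-GLR cells dosed twice over 48 h differentiation; DMSO-control median subtracted before concentration-response fitting.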

[2] = CCTE_Deisenroth_DEVTOX-GLR_legacy_CellCount: (Legacy) Viability Assessment in CCTE's DevTox GLR-Endo Assay, Deisenroth Lab (AID 2284331); conditions: actives raise or lower the signal
In short: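 Human pluripotent RUES2-GLR cells differentiated 48 h with two 24-h-interval exposures, 10-point 1 nM–200 uM series, 0.2% DMSO. Fixed nuclei counted by high-content imaging (5 fields/well); bidirectional fit vs DMSO, n≥4.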

[3] = tested on: SRY-box transcription factor 17 (SOX17) Protein Expression, Deisenroth Lab, SOX17 (gene 64321); experiment: CCTE_Deisenroth_DEVTOX-GLR_legacy_Sox17: (Legacy) CCTE's DevTox GLR-Endo Assay Evaluation of SRY-box transcription factor 17 (SOX17) Protein Expression, Deisenroth Lab (AID 2284341); conditions: actives raise or lower the signal
In short: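 RUES2-GLR human pluripotent cells differentiated toward endoderm for 48 h, dosed twice at 24 h intervals (1 nM–200 uM, 10 points). Imaging gives % SOX17+ cells (intensity >5x BMAD above pluripotent control median); bidirectional fit versus 0.2% DMSO.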

[4] = tested on: SRY-box transcription factor 2 (SOX2) Protein Expression, Deisenroth Lab, SOX2 (gene 6657); experiment: CCTE_Deisenroth_DEVTOX-GLR_legacy_Sox2: (Legacy) CCTE's DevTox GLR-Endo Assay Evaluation of SRY-box transcription factor 2 (SOX2) Protein Expression, Deisenroth Lab (AID 2284346)
In short: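 Read-out: fraction of Sox2+ cells by high-content fluorescence imaging of fixed RUES2-GLR cells after 48 h differentiation with two 24 h-spaced exposures. Positivity cutoff 5x BMAD above endoderm control median; 0.2% DMSO median subtracted.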

Measured: outcome

O=C(O)c1ccccc1O
inactive: all assays above

CC(C)Cc1ccc(C(C)C(=O)O)cc1 (stereo unspecified)
inactive: [2] | [4]
